Measured values taken from PubChem BioAssay (EPA / NIEHS).
Values joined by “and” are separate entries in the source; they are usually repeats but may differ in a detail not shown here. Equal values may be shown once. Inconclusive results are not listed. A structure can be active in one record and inactive in another. Active and inactive are the calls of the source. How the source made its calls, unless noted: active means hit-call score of the fitted dose curve at least 0.9, where 1 is the maximum; inconclusive means response in the unintended direction; inactive means score below 0.9.

Legend:
[1] = ATG_TCF_b_cat_CIS: Attagene CIS-FACTORIAL HepG2 Assay for human T-Cell-Factor with beta-catenin (TCF/b-cat) (AID 2282965; active means hit-call score of the fitted dose curve at least 0.9, where 1 is the maximum; inactive means score below 0.9); settings: HepG2 TCF/beta-catenin cis-reporter transcription, actives raise or lower the signal
Procedure, shortened: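 Measured: reporter mRNA in HepG2 transiently transfected with cis-promoter reporter units, 24 h after chemical addition. Fitting was bidirectional, DMSO as negative control.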

[2] = ATG_TAL_CIS: Attagene CIS-FACTORIAL HepG2 Assay for human TAL Basal Promoter (AID 2282966; active means hit-call score of the fitted dose curve at least 0.9, where 1 is the maximum; inactive means score below 0.9;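 further: background control endpoint measuring basal TAL promoter reporter mRNA not a specific factor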); settings: HepG2 Attagene cis-factorial TAL promoter reporter; actives raise or lower the signal
Procedure, shortened: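 In this cell-based multiplex, HepG2 liver cells bearing cis-promoter reporter constructs are dosed for 24 hours. Total RNA is reverse-transcribed and amplified, labelled fragments are sized by capillary electrophoresis, and signal changes are fitted bidirectionally versus DMSO.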

[3] = ATG_TGFb_CIS: Attagene CIS-FACTORIAL HepG2 Assay for human Transforming Growth Factor (TGF) (AID 2282967; active means hit-call score of the fitted dose curve at least 0.9, where 1 is the maximum; inactive means score below 0.9); settings: HepG2 Attagene CIS TGFb reporter, mRNA transcription; actives raise or lower the signal
Procedure, shortened: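 HepG2 cells transiently transfected with cis-promoter-driven multiplexed reporter units; 24 h compound exposure. Reporter mRNA measured by RT-PCR, 6-FAM labeling, HpaI digestion and capillary electrophoresis; bidirectional fit versus DMSO baseline.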

[4] = target: Estrogen receptor (Homo sapiens) (UniProt P03372); experiment: ATG_ERa_TRANS: Attagene TRANS-FACTORIAL HepG2 Assay for human Estrogen Receptor alpha (ERa) (AID 2282970); settings: HepG2 Attagene TRANS ERa GAL4 reporter, mRNA
Estrogen receptor (Homo sapiens), sequence (P03372 whole entry, looked up, the tested form may be a part): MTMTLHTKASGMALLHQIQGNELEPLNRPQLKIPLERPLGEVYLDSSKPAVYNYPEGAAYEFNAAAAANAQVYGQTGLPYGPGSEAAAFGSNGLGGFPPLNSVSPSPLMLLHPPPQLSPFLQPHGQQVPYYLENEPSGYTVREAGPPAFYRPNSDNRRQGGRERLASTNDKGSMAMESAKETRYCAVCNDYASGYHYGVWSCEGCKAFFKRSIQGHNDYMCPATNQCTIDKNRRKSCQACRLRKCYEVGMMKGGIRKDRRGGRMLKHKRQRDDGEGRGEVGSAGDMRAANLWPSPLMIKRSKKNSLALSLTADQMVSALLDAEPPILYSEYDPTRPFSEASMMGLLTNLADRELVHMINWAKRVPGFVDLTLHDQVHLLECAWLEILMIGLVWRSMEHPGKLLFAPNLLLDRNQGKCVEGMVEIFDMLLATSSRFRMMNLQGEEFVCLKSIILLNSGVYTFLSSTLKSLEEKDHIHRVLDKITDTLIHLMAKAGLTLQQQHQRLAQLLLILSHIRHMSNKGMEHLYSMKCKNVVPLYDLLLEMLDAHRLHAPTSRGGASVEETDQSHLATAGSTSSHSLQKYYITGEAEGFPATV
Procedure, shortened: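 After 24 h of compound treatment, RNA from HepG2 cells bearing transfected GAL4-UAS reporter constructs is converted to cDNA, amplified and fluorescently labelled. Capillary electrophoresis resolves the ERa-linked reporter; DMSO serves as negative control.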

[5] = target: X-box-binding protein 1 (Homo sapiens) (UniProt P17861); experiment: ATG_Xbp1_CIS: Attagene CIS-FACTORIAL HepG2 Assay for human X-box Binding Protein 1 (XBP1) (AID 2282972; active means hit-call score of the fitted dose curve at least 0.9, where 1 is the maximum; inactive means score below 0.9); settings: HepG2 XBP1 cis-element reporter, Attagene multiplex; actives raise or lower the signal
X-box-binding protein 1 (Homo sapiens), sequence (P17861 whole entry, looked up): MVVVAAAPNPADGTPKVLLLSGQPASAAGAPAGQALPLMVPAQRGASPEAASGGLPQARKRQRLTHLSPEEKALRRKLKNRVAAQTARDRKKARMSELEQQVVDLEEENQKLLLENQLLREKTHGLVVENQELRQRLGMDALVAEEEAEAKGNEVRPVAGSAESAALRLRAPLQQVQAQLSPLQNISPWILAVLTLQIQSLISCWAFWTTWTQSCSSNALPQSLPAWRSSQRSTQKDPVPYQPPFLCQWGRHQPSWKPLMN
Procedure, shortened: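 HepG2 cells transiently transfected with multiple cis-element reporter units report endogenous TF activity; 24 h exposure, then reporter mRNA measured by RT-PCR, 6-FAM labelling, HpaI digestion and capillary electrophoresis. Bidirectional fitting versus DMSO.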

[6] = ATG_GAL4_TRANS: Attagene TRANS-FACTORIAL HepG2 Assay for GAL4 (Internal Marker) (AID 2282976); settings: HepG2 Attagene TRANS GAL4 internal marker reporter
Procedure, shortened: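 RT-PCR/capillary electrophoresis readout of reporter mRNA. HepG2, transient MRTU transfection (GAL4-UAS reporters), 24 h compound exposure. Background-control endpoint, positive direction vs DMSO baseline.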

[7] = target: Glucocorticoid receptor (Homo sapiens) (UniProt P04150); experiment: ATG_GR_TRANS: Attagene TRANS-FACTORIAL HepG2 Assay for human Glucocorticoid Receptor (GR) (AID 2282978); settings: HepG2 Attagene TRANS GR reporter, mRNA transcription;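 further: activators score as hits since higher reporter transcript over DMSO is fitted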
Glucocorticoid receptor (Homo sapiens), sequence (P04150 whole entry, looked up): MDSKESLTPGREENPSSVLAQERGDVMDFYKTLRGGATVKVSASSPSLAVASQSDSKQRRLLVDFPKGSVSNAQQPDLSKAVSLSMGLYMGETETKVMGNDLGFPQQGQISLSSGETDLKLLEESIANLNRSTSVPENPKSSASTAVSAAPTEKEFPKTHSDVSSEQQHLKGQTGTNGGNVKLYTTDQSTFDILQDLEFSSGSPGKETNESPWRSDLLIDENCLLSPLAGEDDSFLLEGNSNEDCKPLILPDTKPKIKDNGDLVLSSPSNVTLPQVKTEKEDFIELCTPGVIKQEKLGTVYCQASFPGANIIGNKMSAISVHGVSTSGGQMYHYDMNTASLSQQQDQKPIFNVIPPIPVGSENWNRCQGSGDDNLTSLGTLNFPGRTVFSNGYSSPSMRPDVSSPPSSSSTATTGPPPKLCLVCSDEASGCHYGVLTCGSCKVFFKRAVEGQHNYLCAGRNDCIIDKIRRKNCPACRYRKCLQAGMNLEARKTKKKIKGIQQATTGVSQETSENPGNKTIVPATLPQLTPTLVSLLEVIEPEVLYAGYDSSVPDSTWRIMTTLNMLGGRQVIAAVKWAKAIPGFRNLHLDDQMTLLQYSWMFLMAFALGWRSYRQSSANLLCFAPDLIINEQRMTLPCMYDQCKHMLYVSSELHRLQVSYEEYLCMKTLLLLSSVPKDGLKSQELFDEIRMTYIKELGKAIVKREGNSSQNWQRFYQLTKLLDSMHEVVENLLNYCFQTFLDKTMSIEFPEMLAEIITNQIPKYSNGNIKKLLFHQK
Procedure, shortened: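 After 24 h incubation with test chemical, transfected HepG2 cells were lysed for RNA; reporter cDNA was amplified, FAM-labelled, HpaI-digested and sized on a capillary analyser. Signal gain relative to DMSO was scored.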

[8] = target: Bile acid receptor (Homo sapiens) (UniProt Q96RI1); experiment: ATG_FXR_TRANS: Attagene TRANS-FACTORIAL HepG2 Assay for Farnesoid X Receptor (FXR) (AID 2282979); settings: HepG2 Attagene TRANS FXR-GAL4 reporter transcription;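 further: hits raise reporter mRNA above DMSO so AC50 marks FXR activation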
Bile acid receptor (Homo sapiens), sequence (Q96RI1 whole entry, looked up, the tested form may be a part): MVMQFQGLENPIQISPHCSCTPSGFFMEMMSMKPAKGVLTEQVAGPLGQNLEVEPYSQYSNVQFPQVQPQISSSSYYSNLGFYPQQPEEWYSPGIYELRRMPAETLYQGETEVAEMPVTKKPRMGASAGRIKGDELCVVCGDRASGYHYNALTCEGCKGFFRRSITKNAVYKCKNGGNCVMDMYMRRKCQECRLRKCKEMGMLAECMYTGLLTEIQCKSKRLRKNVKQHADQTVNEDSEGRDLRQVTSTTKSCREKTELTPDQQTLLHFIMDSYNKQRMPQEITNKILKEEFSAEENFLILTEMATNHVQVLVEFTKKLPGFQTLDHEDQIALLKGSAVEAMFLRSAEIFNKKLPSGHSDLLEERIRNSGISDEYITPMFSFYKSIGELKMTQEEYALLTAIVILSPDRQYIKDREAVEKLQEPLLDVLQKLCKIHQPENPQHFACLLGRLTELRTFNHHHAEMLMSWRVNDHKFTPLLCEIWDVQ
Procedure, shortened: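 Read-out: fluorescent reporter transcripts quantified by capillary electrophoresis after RT-PCR of total RNA. Source cells were HepG2 transiently carrying chimeric NR-GAL4 plus GAL4-UAS reporter units, dosed 24 h. Activity fitted upward relative to DMSO baseline.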

[9] = ATG_M_06_TRANS: Attagene TRANS-FACTORIAL HepG2 Assay for M06 Transcription Factor (Internal Marker) (AID 2282983); settings: HepG2 Attagene TRANS M06 internal marker reporter;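 on AC50: potency for rise in reporter mRNA above DMSO baseline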
Procedure, shortened: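 After a 24 h chemical treatment of transfected HepG2, RNA underwent DNase I treatment, reverse transcription and reporter-specific PCR; labelled, HpaI-digested products were sized by capillary electrophoresis. Signal increase relative to DMSO defined activity.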

[10] = ATG_M_32_TRANS: Attagene TRANS-FACTORIAL HepG2 Assay for M32 Transcription Factor (Internal Marker) (AID 2282984); settings: HepG2 Attagene TRANS M32 internal marker reporter;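 further: transcript level of a background control reporter unit measured by RT-PCR and capillary electrophoresis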
Procedure, shortened: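 Measures reporter mRNA induction in human HepG2 liver cells after 24 h chemical treatment. Transcripts from transiently transfected GAL4-UAS reporter units are amplified, fluorescently labelled and sized by capillary electrophoresis; gain of signal relative to DMSO.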

[11] = target: Nuclear receptor subfamily 4 group A member 2 (Homo sapiens) (UniProt P43354); experiment: ATG_NURR1_TRANS: Attagene TRANS-FACTORIAL HepG2 Assay for human Nuclear Receptor Related Protein 1 (NURR1) (AID 2282985); settings: HepG2 Attagene TRANS reporter, mRNA readout
Procedure, shortened: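 Transient transfection of HepG2, human liver cells, with multiple GAL4-UAS reporter transcription units. Cells dosed 24 h, RNA isolated, reverse-transcribed, PCR-amplified, FAM-labelled, HpaI-digested, sized by capillary electrophoresis. DMSO served as negative control.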

[12] = target: Transcriptional activator Myb (Homo sapiens) (UniProt P10242); experiment: ATG_Myb_CIS: Attagene CIS-FACTORIAL HepG2 Assay for human Myeloblastosis (Myb) Proto-Oncogene Transcription Factor (AID 2282986; active means hit-call score of the fitted dose curve at least 0.9, where 1 is the maximum; inactive means score below 0.9); settings: HepG2 Attagene CIS-FACTORIAL Myb reporter transcription; actives raise or lower the signal
Transcriptional activator Myb (Homo sapiens), sequence (P10242 whole entry, looked up): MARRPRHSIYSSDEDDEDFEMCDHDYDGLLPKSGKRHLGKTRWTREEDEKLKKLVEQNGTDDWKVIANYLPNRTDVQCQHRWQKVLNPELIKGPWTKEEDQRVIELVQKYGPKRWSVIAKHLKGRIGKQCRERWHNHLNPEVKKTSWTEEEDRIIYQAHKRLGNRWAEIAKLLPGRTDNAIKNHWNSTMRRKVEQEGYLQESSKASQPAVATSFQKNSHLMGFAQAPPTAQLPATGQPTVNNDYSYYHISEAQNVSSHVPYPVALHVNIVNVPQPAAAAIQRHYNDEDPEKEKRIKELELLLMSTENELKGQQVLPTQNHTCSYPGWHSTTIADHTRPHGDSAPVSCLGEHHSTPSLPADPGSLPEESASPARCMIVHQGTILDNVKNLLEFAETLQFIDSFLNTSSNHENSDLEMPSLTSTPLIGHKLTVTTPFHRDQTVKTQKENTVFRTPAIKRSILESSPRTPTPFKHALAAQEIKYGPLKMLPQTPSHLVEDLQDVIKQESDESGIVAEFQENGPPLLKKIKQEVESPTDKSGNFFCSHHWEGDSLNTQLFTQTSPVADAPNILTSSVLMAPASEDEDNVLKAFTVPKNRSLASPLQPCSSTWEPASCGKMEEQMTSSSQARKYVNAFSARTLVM
Procedure, shortened: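 After 24 h of compound dosing, total RNA from transfected HepG2 cells is reverse-transcribed and the reporter sequences amplified, labeled and separated by capillary electrophoresis. Values come from bidirectional fitting against DMSO.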

[13] = target: Steroid hormone receptor ERR1 (Homo sapiens) (UniProt P11474); experiment: ATG_ERRa_TRANS: Attagene TRANS-FACTORIAL HepG2 Assay for human Estrogen-Related Receptor alpha (ERRa) (AID 2282971); settings: HepG2 Attagene TRANS reporter, ERRa transactivation
Steroid hormone receptor ERR1 (Homo sapiens), sequence (P11474 whole entry, looked up, the tested form may be a part): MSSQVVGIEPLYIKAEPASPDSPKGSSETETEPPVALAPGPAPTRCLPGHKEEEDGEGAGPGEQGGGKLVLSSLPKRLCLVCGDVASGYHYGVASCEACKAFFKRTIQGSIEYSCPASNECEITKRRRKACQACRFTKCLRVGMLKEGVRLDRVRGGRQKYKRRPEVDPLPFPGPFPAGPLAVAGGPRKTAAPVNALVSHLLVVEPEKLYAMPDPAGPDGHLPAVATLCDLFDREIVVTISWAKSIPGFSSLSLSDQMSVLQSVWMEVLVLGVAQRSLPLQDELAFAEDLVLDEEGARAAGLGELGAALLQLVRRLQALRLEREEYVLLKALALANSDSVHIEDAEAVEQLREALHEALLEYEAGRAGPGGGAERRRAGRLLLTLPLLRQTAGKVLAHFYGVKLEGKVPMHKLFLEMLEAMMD
Procedure, shortened: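 Transfected HepG2, 24 h dosing, ERRa-Gal4 chimera driving GAL4-UAS reporter. Readout: reporter mRNA via RT-PCR plus capillary electrophoresis (fluorescence). Positive direction vs DMSO control.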

[14] = ATG_M_19_TRANS: Attagene TRANS-FACTORIAL HepG2 Assay for M19 Transcription Factor (Internal Marker) (AID 2282974); settings: HepG2 Attagene TRANS-FACTORIAL M19 internal marker reporter
Procedure, shortened: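 Transfected HepG2 (GAL4-UAS MRTUs), 24 h compound, TriZol RNA, DNase-treated RT, reporter PCR, FAM label, HpaI digest, CE fluorescence; gain vs DMSO.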

[15] = target: Estrogen-related receptor gamma (Homo sapiens) (UniProt P62508); experiment: ATG_ERRg_TRANS: Attagene TRANS-FACTORIAL HepG2 Assay for human Estrogen-Related Receptor gamma (ERRg) (AID 2282977); settings: HepG2 Attagene TRANS reporter, ERRg transactivation;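 further: hits increase reporter signal over DMSO so potencies reflect activators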
Estrogen-related receptor gamma (Homo sapiens), sequence (P62508 whole entry, looked up, the tested form may be a part): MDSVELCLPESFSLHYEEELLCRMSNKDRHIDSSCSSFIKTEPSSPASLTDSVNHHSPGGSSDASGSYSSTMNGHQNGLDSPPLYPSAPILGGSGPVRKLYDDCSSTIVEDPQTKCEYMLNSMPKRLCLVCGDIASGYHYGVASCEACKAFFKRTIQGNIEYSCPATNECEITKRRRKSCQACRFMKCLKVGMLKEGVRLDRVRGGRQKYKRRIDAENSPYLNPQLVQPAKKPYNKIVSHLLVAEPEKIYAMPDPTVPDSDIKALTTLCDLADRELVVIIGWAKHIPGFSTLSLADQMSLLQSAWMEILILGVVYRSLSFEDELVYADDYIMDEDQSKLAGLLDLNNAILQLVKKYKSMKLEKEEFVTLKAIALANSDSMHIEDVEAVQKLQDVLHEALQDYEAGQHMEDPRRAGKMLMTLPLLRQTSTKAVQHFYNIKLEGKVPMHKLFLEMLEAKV
Procedure, shortened: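 Transfect HepG2 with multiple GAL4-UAS reporter transcription units; dose chemicals 24 h; isolate RNA, reverse-transcribe with oligo(dT), PCR-amplify, label with 6-FAM, digest with HpaI; size fragments by capillary electrophoresis. DMSO serves as negative control.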

[16] = target: Oxysterols receptor LXR-alpha (Homo sapiens) (UniProt Q13133); experiment: ATG_LXRa_TRANS: Attagene TRANS-FACTORIAL HepG2 Assay for human Liver X Receptor alpha (LXRa) (AID 2282980); settings: HepG2 Attagene TRANS reporter, LXRa transactivation
Procedure, shortened: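 Read-out: reporter transcript levels by RT-PCR plus capillary electrophoresis, fluorescence intensity. Transiently transfected HepG2, exogenous NR-GAL4 chimera, GAL4-UAS reporters; 24 h compound exposure. Activity = increase over DMSO negative control.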

[17] = target: Oxysterols receptor LXR-beta (Homo sapiens) (UniProt P55055); experiment: ATG_LXRb_TRANS: Attagene TRANS-FACTORIAL HepG2 Assay for human Liver X Receptor beta (LXRb) (AID 2282981); settings: HepG2 Attagene TRANS GAL4-LXRb reporter, mRNA
Oxysterols receptor LXR-beta (Homo sapiens), sequence (P55055 whole entry, looked up, the tested form may be a part): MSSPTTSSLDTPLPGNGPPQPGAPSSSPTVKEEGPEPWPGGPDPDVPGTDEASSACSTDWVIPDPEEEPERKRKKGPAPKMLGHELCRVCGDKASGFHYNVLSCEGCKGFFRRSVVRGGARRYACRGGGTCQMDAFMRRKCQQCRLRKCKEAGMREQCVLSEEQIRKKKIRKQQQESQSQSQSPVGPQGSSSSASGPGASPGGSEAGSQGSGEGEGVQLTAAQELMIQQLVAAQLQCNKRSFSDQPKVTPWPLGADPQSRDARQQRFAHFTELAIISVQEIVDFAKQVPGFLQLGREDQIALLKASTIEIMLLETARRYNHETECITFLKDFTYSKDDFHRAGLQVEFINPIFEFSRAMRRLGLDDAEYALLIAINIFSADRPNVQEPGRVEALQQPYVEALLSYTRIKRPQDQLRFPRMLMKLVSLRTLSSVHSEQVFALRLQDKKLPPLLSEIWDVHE
Procedure, shortened: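 Transient transfection HepG2 (multiplexed RTUs, GAL4-UAS); NR-Gal4 chimera; 24 h exposure; RNA → RT-PCR → 6-FAM primer extension → HpaI → CE; increase vs DMSO.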

[18] = target: Hepatocyte nuclear factor 4-alpha (Homo sapiens) (UniProt P41235); experiment: ATG_HNF4a_TRANS: Attagene TRANS-FACTORIAL HepG2 Assay for human Hepatocyte Nuclear Factor 4 alpha (HNF4a) (AID 2282982); settings: HepG2 HNF4a transactivation reporter, mRNA readout
Hepatocyte nuclear factor 4-alpha (Homo sapiens), sequence (P41235 whole entry, looked up, the tested form may be a part): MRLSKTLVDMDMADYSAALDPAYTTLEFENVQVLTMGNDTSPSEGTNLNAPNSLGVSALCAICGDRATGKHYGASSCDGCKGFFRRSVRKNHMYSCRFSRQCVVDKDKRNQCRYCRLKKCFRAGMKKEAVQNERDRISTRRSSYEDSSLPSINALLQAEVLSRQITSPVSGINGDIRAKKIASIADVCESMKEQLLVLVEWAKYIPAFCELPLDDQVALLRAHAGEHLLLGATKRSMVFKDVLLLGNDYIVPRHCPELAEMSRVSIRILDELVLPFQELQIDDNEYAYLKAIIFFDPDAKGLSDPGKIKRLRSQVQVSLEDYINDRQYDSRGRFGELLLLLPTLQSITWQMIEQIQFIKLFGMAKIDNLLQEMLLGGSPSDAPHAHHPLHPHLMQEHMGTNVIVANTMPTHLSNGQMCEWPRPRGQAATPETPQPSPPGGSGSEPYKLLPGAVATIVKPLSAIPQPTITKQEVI
Procedure, shortened: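 Readout is fluorescent reporter-transcript fragments resolved by capillary electrophoresis after RT-PCR from HepG2 cells dosed for 24 h. Cells carried transfected GAL4-UAS reporter constructs measuring exogenous NR-GAL4 chimera activity; DMSO served as baseline.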

[19] = target: Nuclear receptor subfamily 1 group I member 3 (Homo sapiens) (UniProt Q14994); experiment: ATG_CAR_TRANS: Attagene TRANS-FACTORIAL HepG2 Assay for human Constitutive Androstane Receptor (CAR) (AID 2282969); settings: HepG2 Attagene TRANS-FACTORIAL CAR reporter;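 further: activators raise reporter mRNA above DMSO so AC50 marks induction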
Nuclear receptor subfamily 1 group I member 3 (Homo sapiens), sequence (Q14994 whole entry, looked up, the tested form may be a part): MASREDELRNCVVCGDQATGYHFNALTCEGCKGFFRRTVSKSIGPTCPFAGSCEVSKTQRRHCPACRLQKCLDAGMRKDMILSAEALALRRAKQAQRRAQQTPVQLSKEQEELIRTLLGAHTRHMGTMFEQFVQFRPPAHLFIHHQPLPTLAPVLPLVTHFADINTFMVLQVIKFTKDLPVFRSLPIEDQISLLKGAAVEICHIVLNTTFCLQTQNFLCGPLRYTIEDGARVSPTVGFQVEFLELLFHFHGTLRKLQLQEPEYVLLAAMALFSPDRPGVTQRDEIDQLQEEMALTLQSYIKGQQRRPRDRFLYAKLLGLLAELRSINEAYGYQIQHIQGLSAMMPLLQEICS
Procedure, shortened: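 Readout is reporter mRNA induction, quantified by fluorescent primer extension and capillary electrophoresis after RT-PCR. Cells were HepG2 transiently carrying chimeric NR-Gal4 constructs with GAL4-UAS reporters, treated for 24 h; activity scored upward from DMSO.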

COC(=O)CCCCC(=O)OC
outcome [1]: inactive
outcome [2]: inactive
outcome [3]: inactive
outcome [4]: inactive
outcome [5]: inactive
outcome [6]: inactive
outcome [7]: inactive
outcome [8]: inactive
outcome [9]: inactive
outcome [10]: inactive
outcome [11]: inactive
outcome [12]: inactive

NC(=O)N1C(=O)C(C(=O)c2cc(Cl)cs2)c2cc(F)c(Cl)cc21 (configuration not stated)
outcome [1]: inactive
outcome [2]: inactive
outcome [3]: inactive
outcome [4]: inactive
outcome [13]: inactive
AC50 [5]: 14.1 µM (active)
outcome [14]: inactive
outcome [15]: inactive
outcome [8]: inactive
outcome [16]: inactive
outcome [17]: inactive
outcome [18]: inactive
outcome [9]: inactive
outcome [10]: inactive
outcome [12]: inactive

CCCCC[C@H](O)CC(=O)CCc1ccc(O)c(OC)c1
outcome [1]: inactive
outcome [2]: inactive
outcome [3]: inactive
outcome [19]: inactive
outcome [4]: inactive
outcome [13]: inactive
outcome [5]: inactive
outcome [6]: inactive
outcome [15]: inactive
outcome [7]: inactive
outcome [8]: inactive
outcome [16]: inactive
outcome [17]: inactive
outcome [9]: inactive
outcome [10]: inactive
outcome [11]: inactive
outcome [12]: inactive

C#C[C@]1(O)CC[C@H]2[C@@H]3CCC4=CC(=O)CC[C@@H]4[C@H]3CC[C@@]21C
outcome [1]: inactive
outcome [2]: inactive
outcome [3]: inactive
outcome [19]: inactive
outcome [5]: inactive
outcome [14]: inactive
outcome [7]: inactive
outcome [9]: inactive
outcome [11]: inactive
outcome [12]: inactive

COc1cc(CCC(=O)CC(=O)CCc2ccc(O)c(OC)c2)ccc1O
outcome [1]: inactive
outcome [2]: inactive
outcome [3]: inactive
outcome [19]: inactive
outcome [4]: inactive
outcome [5]: inactive
outcome [14]: inactive
outcome [15]: inactive
outcome [8]: inactive
outcome [17]: inactive
outcome [18]: inactive
outcome [11]: inactive
AC50 [12]: 67.6 µM (active)

CCCOC(=O)c1ccc(O)cc1
outcome [1]: inactive
outcome [2]: inactive
outcome [3]: inactive
outcome [19]: inactive
AC50 [4]: 6.31 µM (active) and 20.8 µM (active)
outcome [13]: inactive
AC50 [5]: 73.5 µM (active)
outcome [5]: inactive
outcome [14]: inactive
outcome [6]: inactive
outcome [15]: inactive
outcome [7]: inactive
outcome [8]: inactive
outcome [16]: inactive
outcome [17]: inactive
outcome [18]: inactive
outcome [9]: inactive
outcome [10]: inactive
outcome [12]: inactive

c1ccc2c(c1)Cc1ccccc1-2
outcome [1]: inactive
outcome [2]: inactive
outcome [3]: inactive
AC50 [4]: 35.4 µM (active)
outcome [5]: inactive
outcome [6]: inactive
outcome [8]: inactive
outcome [9]: inactive
outcome [12]: inactive

CC(C)(C)c1cccc(C(C)(C)C)c1O
AC50 [1]: 173 µM (active)
outcome [2]: inactive
outcome [3]: inactive
outcome [19]: inactive
AC50 [4]: 61.4 µM (active)
AC50 [5]: 144 µM (active)
outcome [6]: inactive
outcome [7]: inactive
outcome [8]: inactive
AC50 [16]: 49.7 µM (active)
outcome [17]: inactive
outcome [10]: inactive
outcome [11]: inactive
outcome [12]: inactive

CC(=O)NC1(c2cccc(F)c2)CCN(CC[C@@]2(c3ccc(Cl)c(Cl)c3)CN(c3ccccc3)C(=O)CO2)CC1
AC50 [1]: 8.64 µM (active)
outcome [2]: inactive
outcome [3]: inactive
AC50 [5]: 25.7 µM (active)
outcome [14]: inactive
outcome [6]: inactive
AC50 [7]: 62 µM (active)
outcome [8]: inactive
outcome [16]: inactive
outcome [17]: inactive
outcome [18]: inactive
AC50 [9]: 52 µM (active)
outcome [12]: inactive
